# Results reported in article PMC7862700, “An all-to-all approach to the identification of sequence-specific readers for epigenetic DNA modifications on cytosine”.
# Tests used:
# Assay in all cases: DAPPL (digital affinity profiling via proximity ligation, sequencing); 10 mM Tris-HCl pH 7.5, 50 mM NaCl, 1 mM DTT, 4% glycerol, room temperature, 30 min; GST-TFs on glutathione beads, 16-mer random dsDNA library, 0.1% formaldehyde crosslink after washing; high values mean tight binding
# FEV = target: T1, FEV (Homo sapiens, UniProt Q99581 1-238); conditions: protein: recombinant; tags: N-terminal GST; dsDNA, one strand shown
# T1 sequence: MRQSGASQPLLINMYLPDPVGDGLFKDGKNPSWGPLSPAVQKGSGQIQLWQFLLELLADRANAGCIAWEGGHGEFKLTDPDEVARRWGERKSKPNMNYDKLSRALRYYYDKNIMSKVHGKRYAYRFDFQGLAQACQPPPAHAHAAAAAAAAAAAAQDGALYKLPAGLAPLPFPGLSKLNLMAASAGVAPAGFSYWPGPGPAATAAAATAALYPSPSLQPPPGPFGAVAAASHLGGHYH
# In short: (§1)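 Each value of binding signal is a hexamer's read frequency for a factor divided by the same hexamer's frequency in the tag-only sample. Barcoded, bead-captured GST fusions of human transcription factors made in yeast were pooled with that sample and incubated with 200 nmole of a random double-stranded 16-mer DNA library in Tris/NaCl/DTT/glycerol buffer at room temperature for 30 min. Washing, 0.1% formaldehyde crosslinking, proximity ligation, PCR and Illumina NextSeq500 sequencing followed.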
# ETV5 = ETV5 (Homo sapiens, UniProt P41161 1-510); conditions: protein: recombinant; tags: N-terminal GST; dsDNA, one strand shown
# Sequence of ETV5 (P41161 whole entry): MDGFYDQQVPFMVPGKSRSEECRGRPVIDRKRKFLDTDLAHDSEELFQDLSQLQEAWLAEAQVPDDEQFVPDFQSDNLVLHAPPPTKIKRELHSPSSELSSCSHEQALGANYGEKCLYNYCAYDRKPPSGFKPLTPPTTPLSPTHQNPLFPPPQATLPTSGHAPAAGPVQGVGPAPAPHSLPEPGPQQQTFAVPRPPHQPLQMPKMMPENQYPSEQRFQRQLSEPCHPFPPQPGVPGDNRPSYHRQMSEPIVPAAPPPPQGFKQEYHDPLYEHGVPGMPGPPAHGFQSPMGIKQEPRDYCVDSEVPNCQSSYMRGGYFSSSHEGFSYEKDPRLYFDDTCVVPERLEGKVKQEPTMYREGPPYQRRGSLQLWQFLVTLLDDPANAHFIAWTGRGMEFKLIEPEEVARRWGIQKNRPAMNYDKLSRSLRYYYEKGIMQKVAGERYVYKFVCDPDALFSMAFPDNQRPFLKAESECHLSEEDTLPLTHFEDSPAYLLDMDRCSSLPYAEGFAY
# In short: as §1
# HSF1 = HSF1 (Homo sapiens, UniProt Q00613 1-529); conditions: protein: recombinant; tags: N-terminal GST; chain copies: 3; dsDNA, one strand shown
# Sequence of HSF1 (Q00613 whole entry): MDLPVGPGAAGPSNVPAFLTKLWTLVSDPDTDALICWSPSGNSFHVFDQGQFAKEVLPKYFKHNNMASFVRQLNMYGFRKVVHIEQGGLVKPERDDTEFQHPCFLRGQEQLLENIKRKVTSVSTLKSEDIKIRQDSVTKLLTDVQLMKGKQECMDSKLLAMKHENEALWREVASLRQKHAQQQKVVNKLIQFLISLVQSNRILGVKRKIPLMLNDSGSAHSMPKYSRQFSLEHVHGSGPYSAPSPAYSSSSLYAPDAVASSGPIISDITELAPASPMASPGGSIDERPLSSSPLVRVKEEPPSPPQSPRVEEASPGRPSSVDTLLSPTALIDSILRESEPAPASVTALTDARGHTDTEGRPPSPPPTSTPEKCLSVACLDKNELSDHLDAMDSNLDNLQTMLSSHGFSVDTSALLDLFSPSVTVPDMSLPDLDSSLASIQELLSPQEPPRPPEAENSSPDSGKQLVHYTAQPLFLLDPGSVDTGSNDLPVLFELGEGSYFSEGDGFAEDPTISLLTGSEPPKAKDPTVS
# In short: as §1
# SPIC = target: T2, SPIC (Homo sapiens, UniProt Q8N5J4 1-248); conditions: protein: recombinant; tags: N-terminal GST; dsDNA, one strand shown
# T2 sequence: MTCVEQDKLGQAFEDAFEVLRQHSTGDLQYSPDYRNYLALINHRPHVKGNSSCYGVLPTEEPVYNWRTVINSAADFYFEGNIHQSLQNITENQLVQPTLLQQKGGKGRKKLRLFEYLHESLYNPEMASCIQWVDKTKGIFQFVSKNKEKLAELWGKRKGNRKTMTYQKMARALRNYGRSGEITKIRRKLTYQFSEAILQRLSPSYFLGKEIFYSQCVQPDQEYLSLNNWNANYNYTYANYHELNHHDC
# In short: as §1
# ELF4 = ELF4 (Homo sapiens, UniProt Q99607 1-663); conditions: protein: recombinant; tags: N-terminal GST; dsDNA, one strand shown
# Sequence of ELF4 (Q99607 whole entry): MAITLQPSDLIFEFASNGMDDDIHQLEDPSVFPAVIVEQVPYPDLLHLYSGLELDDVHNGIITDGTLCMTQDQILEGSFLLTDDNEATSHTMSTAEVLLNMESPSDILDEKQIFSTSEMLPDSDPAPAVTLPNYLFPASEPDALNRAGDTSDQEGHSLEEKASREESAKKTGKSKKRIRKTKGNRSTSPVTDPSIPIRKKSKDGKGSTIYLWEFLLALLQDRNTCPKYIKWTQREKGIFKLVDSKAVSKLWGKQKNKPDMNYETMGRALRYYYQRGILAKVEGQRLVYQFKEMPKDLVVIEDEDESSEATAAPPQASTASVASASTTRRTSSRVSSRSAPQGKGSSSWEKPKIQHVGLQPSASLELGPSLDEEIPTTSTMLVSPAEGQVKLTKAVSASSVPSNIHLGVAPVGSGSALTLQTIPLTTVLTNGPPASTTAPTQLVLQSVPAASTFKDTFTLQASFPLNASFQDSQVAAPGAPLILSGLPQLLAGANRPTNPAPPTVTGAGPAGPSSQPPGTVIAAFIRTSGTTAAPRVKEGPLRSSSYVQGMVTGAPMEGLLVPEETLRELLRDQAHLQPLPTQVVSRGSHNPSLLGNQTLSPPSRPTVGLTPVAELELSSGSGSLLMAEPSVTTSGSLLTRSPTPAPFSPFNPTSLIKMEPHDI
# In short: as §1
# ELK4 = target: T3, ELK4 (Homo sapiens, UniProt P28324-2 1-405); conditions: protein: recombinant; tags: N-terminal GST; dsDNA, one strand shown
# T3 sequence: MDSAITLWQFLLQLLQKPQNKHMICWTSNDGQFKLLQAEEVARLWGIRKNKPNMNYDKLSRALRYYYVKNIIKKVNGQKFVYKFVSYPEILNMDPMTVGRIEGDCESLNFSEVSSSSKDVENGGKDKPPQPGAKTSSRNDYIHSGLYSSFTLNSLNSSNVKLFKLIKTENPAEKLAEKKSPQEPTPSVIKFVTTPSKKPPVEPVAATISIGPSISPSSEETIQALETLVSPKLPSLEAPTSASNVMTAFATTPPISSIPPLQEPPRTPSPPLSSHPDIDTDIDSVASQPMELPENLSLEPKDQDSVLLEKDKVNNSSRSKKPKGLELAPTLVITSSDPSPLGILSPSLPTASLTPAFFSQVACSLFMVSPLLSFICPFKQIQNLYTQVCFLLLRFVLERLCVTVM
# In short: as §1
# ETV2 = target: T4, ETV2 (Homo sapiens, UniProt O00321 1-342); conditions: protein: recombinant; tags: N-terminal GST; dsDNA, one strand shown
# T4 sequence: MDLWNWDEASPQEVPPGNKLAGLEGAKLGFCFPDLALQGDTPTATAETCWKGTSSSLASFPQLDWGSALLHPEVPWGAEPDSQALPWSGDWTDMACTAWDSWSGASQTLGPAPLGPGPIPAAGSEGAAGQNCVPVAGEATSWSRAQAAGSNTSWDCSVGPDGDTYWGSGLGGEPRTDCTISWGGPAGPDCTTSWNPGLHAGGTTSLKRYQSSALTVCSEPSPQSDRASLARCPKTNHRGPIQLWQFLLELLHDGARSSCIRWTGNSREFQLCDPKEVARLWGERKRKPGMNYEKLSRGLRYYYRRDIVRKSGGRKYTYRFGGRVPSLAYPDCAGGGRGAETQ
# In short: as §1
# ELF3 = target: T5, ELF3 (Homo sapiens, UniProt P78545 1-371); conditions: protein: recombinant; tags: N-terminal GST; dsDNA, one strand shown
# T5 sequence: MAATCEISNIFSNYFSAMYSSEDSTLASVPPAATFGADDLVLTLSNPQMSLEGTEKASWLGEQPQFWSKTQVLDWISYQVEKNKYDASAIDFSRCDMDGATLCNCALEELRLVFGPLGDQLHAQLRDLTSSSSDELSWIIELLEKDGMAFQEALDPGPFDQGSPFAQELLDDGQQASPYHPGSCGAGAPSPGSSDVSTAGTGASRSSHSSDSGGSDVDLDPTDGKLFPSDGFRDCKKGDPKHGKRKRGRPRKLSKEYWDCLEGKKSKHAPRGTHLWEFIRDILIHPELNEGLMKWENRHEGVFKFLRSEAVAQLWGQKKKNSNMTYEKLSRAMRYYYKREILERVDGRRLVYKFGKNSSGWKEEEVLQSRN
# In short: as §1
# CRX = CRX (Homo sapiens, UniProt O43186 1-299); conditions: protein: recombinant; tags: N-terminal GST; dsDNA, one strand shown
# Sequence of CRX (O43186 whole entry): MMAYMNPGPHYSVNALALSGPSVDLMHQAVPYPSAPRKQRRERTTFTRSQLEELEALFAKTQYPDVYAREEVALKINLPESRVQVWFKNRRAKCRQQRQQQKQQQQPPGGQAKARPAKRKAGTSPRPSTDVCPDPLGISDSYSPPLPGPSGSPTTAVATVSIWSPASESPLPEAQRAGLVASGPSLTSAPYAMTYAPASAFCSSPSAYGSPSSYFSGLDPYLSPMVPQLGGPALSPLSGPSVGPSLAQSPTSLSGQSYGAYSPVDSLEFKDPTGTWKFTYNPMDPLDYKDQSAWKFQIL
# In short: as §1
sequence,measurement,setting,value
CTAACA,binding signal,FEV,"1.2 fold enrichment (6-mer frequency, TF over GST control)"
same,binding signal,ETV5,"1.26 fold enrichment (6-mer frequency, TF over GST control)"
same,binding signal,HSF1,"1.08 fold enrichment (6-mer frequency, TF over GST control)"
same,binding signal,SPIC,"1.26 fold enrichment (6-mer frequency, TF over GST control)"
same,binding signal,ELF4,"1.2 fold enrichment (6-mer frequency, TF over GST control)"
same,binding signal,ELK4,"1.17 fold enrichment (6-mer frequency, TF over GST control)"
same,binding signal,ETV2,"1.21 fold enrichment (6-mer frequency, TF over GST control)"
same,binding signal,ELF3,"1.28 fold enrichment (6-mer frequency, TF over GST control)"
same,binding signal,CRX,"1.2 fold enrichment (6-mer frequency, TF over GST control)"
